Assay results reported in the supplement of paper PMC9262897, “Low-cost anti-mycobacterial drug discovery using engineered E. coli” (Nature Communications, 2022).
Structures can show the parent of a compound that is named as a salt. ± gives the standard deviation of the averaged measurements.

Columns and labels:
Experiment in all cases: growth (OD600 after 10 h); higher = more growth (less inhibition)
[1] = test system: E. coli TESEC Alr+ wild-type control; conditions: compound 0.1 mM; raw OD600 reference: median of DMSO wells 0.241, cell-free background 0.041
Procedure: (§1)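 TESEC Mtb Alr E. coli, or the Alr+ wild-type control, in 384-well plates with Prestwick library compounds at 0.1 mM and 1% DMSO, across arabinose induction levels of 1E3 to 1E7 nM. Growth is read as OD600 after 10 h at 37 °C in triplicate biological replicates.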

[2] = test system: E. coli TESEC Mtb Asd; conditions: compound 0.1 mM
Procedure: (§2)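 TESEC E. coli strains in which the native enzyme is deleted and replaced by arabinose-inducible Mtb Asd, DapB, CysH or TrpD, each grown in its selective medium. Strains were screened against the Prestwick library at 0.1 mM and 1% DMSO in 384-well format at low and high arabinose induction. Growth is read as OD600 after 10 h in triplicate.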

[3] = test system: E. coli TESEC Mtb DapB; conditions: compound 0.1 mM
Procedure: as §2

[4] = test system: E. coli TESEC Mtb Alr; conditions: compound 0.1 mM
Procedure: (§3)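 TESEC Mtb Alr E. coli (ΔaraC ΔtolC ΔentC Δalr ΔdadX, arabinose-inducible Mtb Alr) or the Alr+ wild-type control strain, grown in defined M9-fructose medium without D-alanine in 96-well plates with Prestwick library compounds at 0.1 mM and 1% DMSO. Low Alr induction is 0.1 µM arabinose and high induction is 10 mM arabinose.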

[5] = test system: E. coli TESEC Mtb Alr; conditions: compound 0.1 mM; remark: listed apart in the source
Procedure: as §1

[6] = test system: E. coli TESEC Alr+ wild-type control; conditions: compound 0.1 mM; raw OD600 reference: median of DMSO wells 0.49, cell-free background 0.052
Procedure: as §3

[7] = arabinose induction (level): High, raw OD600 reference: median of DMSO wells 0.331, cell-free background 0.041
[8] = arabinose induction (level): Low, raw OD600 reference: median of DMSO wells 0.417, cell-free background 0.041
[9] = arabinose induction (level): High, raw OD600 reference: median of DMSO wells […], cell-free background 0.041
[10] = arabinose induction (level): Low, raw OD600 reference: median of DMSO wells 0.227, cell-free background 0.041
[11] = arabinose 100 nM, raw OD600 reference: median of DMSO wells 0.413, cell-free background 0.052
[12] = arabinose 10000000 nM, raw OD600 reference: median of DMSO wells […], cell-free background 0.052
[13] = arabinose 1000 nM, raw OD600 reference: median of DMSO wells 0.294, cell-free background 0.041
[14] = arabinose 10000 nM, raw OD600 reference: median of DMSO wells 0.264, cell-free background 0.041
[15] = arabinose 100000 nM, raw OD600 reference: median of DMSO wells 0.201, cell-free background 0.041
[16] = arabinose 1000000 nM, raw OD600 reference: median of DMSO wells 0.193, cell-free background 0.041
[17] = arabinose 10000000 nM, raw OD600 reference: median of DMSO wells 0.146, cell-free background 0.041

SMILES | growth [1] | growth [2, 7] | growth [2, 8] | growth [3, 9] | growth [3, 10] | growth [4, 11] | growth [4, 12] | growth [5, 13] | growth [5, 14] | growth [5, 15] | growth [5, 16] | growth [5, 17] | growth [6]
C#C[C@]1(O)CC[C@H]2[C@@H]3CCC4=CC(=O)CCC4=C3C=C[C@@]21CC [Gestrinone] | 0.13 ± 0.0014 | 0.216 ± 0.065 | 0.253 ± 0.12 | 0.179 ± 0.015 | 0.212 ± 0.013 | 0.374 ± 0.0073 | 0.165 ± 0.03 | – | – | – | – | – | –
NCCCNCCSP(=O)(O)O [Amifostine] | 0.25 ± 0.0069 | 0.372 ± 0.057 | 0.431 ± 0.061 | – | – | 0.402 ± 0.011 | 0.352 ± 0.011 | 0.297 ± 0.011 | 0.273 ± 0.0058 | 0.253 ± 0.011 | 0.196 ± 0.013 | 0.145 ± 0.0044 | –
C[CH2][Hg][S]c1ccccc1C(=O)[O-].[Na+] [Thimerosal] | 0.0433 ± 0.0046 | 0.0491 ± 0.0015 | 0.0488 ± 0.0015 | 0.207 ± 0.019 | 0.214 ± 0.014 | 0.355 ± 0.036 | 0.0589 ± 0.0027 | – | – | – | – | – | –
c1ccc2c(c1)OCC(C1=NCCN1)O2 (centres undefined) [Idazoxan hydrochloride] | 0.23 ± 0.013 | 0.373 ± 0.039 | 0.379 ± 0.019 | 0.183 ± 0.017 | 0.228 ± 0.021 | 0.401 ± 0.014 | 0.315 ± 0.0098 | – | – | – | – | – | –
CN(C)C(=O)Oc1cccc([N+](C)(C)C)c1 [Neostigmine bromide] | 0.256 ± 0.0033 | 0.222 ± 0.028 | 0.331 ± 0.14 | 0.204 ± 0.0094 | 0.232 ± 0.064 | 0.404 ± 0.012 | 0.339 ± 0.011 | – | – | – | – | – | 0.563 ± 0.068
NCC1(CC(=O)O)CCCCC1 [Gabapentin] | 0.255 ± 0.0094 | 0.478 ± 0.023 | 0.399 ± 0.044 | 0.215 ± 0.016 | 0.278 ± 0.045 | 0.401 ± 0.02 | 0.325 ± 0.022 | – | – | – | – | – | –
CCC1=C[C@H]2CN3CCc4c([nH]c5ccccc45)[C@](C(=O)OC)(C2)[C@H]13 [Catharanthine] | 0.203 ± 0.0049 | 0.2 ± 0.032 | 0.437 ± 0.016 | 0.167 ± 0.0065 | 0.1738 ± 0.0015 | 0.4199 ± 0.0038 | 0.3 ± 0.017 | – | – | – | – | – | –
c1ccc2c(c1)Nc1ccccc1S2 [Phenothiazine] | 0.157 ± 0.0061 | 0.377 ± 0.076 | 0.177 ± 0.014 | 0.209 ± 0.034 | 0.236 ± 0.03 | 0.415 ± 0.0099 | 0.344 ± 0.021 | – | – | – | – | – | –
CC(C)(C)NCC(O)c1ccccc1Cl (centres undefined) [Tulobuterol] | 0.22 ± 0.005 | 0.246 ± 0.067 | 0.296 ± 0.019 | – | – | 0.409 ± 0.0083 | 0.341 ± 0.018 | – | – | – | – | – | 0.507 ± 0.082
C[C@@H]1CN([C@H]2CC[C@](C#N)(c3ccc(F)cc3)CC2)CC[C@]1(C(=O)O)c1ccccc1 [Levocabastine hydrochloride] | 0.215 ± 0.0053 | 0.212 ± 0.033 | 0.384 ± 0.03 | 0.192 ± 0.0051 | 0.265 ± 0.029 | 0.404 ± 0.017 | 0.321 ± 0.022 | – | – | – | – | – | –
COP(=O)(OC)C(O)C(Cl)(Cl)Cl (centres undefined) [Trichlorfon] | 0.249 ± 0.0088 | 0.348 ± 0.072 | 0.363 ± 0.079 | – | – | 0.412 ± 0.012 | 0.257 ± 0.17 | 0.293 ± 0.0065 | 0.248 ± 0.0076 | 0.199 ± 0.015 | 0.181 ± 0.0066 | 0.146 ± 0.0059 | –
CC[N+]1(C)CCCC(OC(=O)C(O)(c2ccccc2)c2ccccc2)C1 (centres undefined) [Pipenzolate bromide] | 0.217 ± 0.0052 | 0.299 ± 0.035 | 0.469 ± 0.025 | – | – | 0.409 ± 0.023 | 0.348 ± 0.025 | 0.284 ± 0.014 | 0.258 ± 0.012 | 0.169 ± 0.0056 | 0.186 ± 0.0047 | 0.133 ± 0.0034 | –
CC[C@@]1([C@@H]2O[C@@H]([C@H]3O[C@@](O)(CO)[C@H](C)C[C@@H]3C)C[C@@H]2C)CC[C@H]([C@]2(C)CC[C@]3(C[C@H](O)[C@@H](C)[C@@H]([C@@H](C)[C@@H](OC)[C@H](C)C(=O)O)O3)O2)O1 [Monensin sodium salt] | 0.218 ± 0.0078 | 0.295 ± 0.028 | 0.408 ± 0.016 | – | – | 0.384 ± 0.007 | 0.149 ± 0.013 | 0.279 ± 0.017 | 0.264 ± 0.0038 | 0.207 ± 0.028 | 0.159 ± 0.0076 | 0.138 ± 0.0041 | –
CN1C[C@H](CNC(=O)OCc2ccccc2)C[C@@H]2c3cccc4c3c(cn4C)C[C@H]21 [Metergoline] | 0.0409 ± 0.00056 | 0.0522 ± 0.002 | 0.0487 ± 0.0029 | 0.048 ± 0.0011 | 0.0468 ± 0.00083 | 0.278 ± 0.2 | 0.05077 ± 0.00012 | – | – | – | – | – | –
C(#CCN1CCCC1)CN1CCCC1 [Tremorine dihydrochloride] | 0.275 ± 0.0094 | 0.425 ± 0.059 | 0.464 ± 0.029 | 0.2 ± 0.015 | 0.234 ± 0.059 | 0.415 ± 0.018 | 0.375 ± 0.023 | – | – | – | – | – | –
CC(=O)O[C@H]1C[C@@H]2CC[C@@H]3[C@H](CC[C@@]4(C)[C@H]3C[C@H]([N+]3(C)CCCCC3)[C@@H]4OC(C)=O)[C@@]2(C)C[C@@H]1[N+]1(C)CCCCC1 [Pancuronium bromide] | 0.232 ± 0.0035 | 0.242 ± 0.064 | 0.407 ± 0.014 | – | – | 0.421 ± 0.026 | 0.349 ± 0.019 | – | – | – | – | – | –
CC(C)c1c(CN(C)C(C)Cc2ccccc2)n(C)n(-c2ccccc2)c1=O (centres undefined) [Famprofazone] | 0.219 ± 0.0093 | 0.425 ± 0.02 | 0.486 ± 0.087 | – | – | 0.406 ± 0.0053 | 0.269 ± 0.0074 | – | – | – | – | – | –
C[C@]12CC[C@H](O)C[C@H]1CC[C@@H]1[C@@H]2CC[C@]2(C)[C@@H](C3=CC(=O)OC3)CC[C@]12O [Digitoxigenin] | 0.147 ± 0.0028 | 0.154 ± 0.0042 | 0.289 ± 0.096 | 0.165 ± 0.0087 | 0.171 ± 0.003 | 0.41 ± 0.0093 | 0.227 ± 0.01 | – | – | – | – | – | –
CNC(=O)Oc1ccc2c(c1)[C@]1(C)CCN(C)[C@@H]1N2C [Eserine hemisulfate salt] | 0.229 ± 0.0049 | 0.328 ± 0.037 | 0.408 ± 0.048 | – | – | 0.409 ± 0.017 | 0.366 ± 0.01 | 0.289 ± 0.0076 | 0.251 ± 0.003 | 0.203 ± 0.025 | 0.184 ± 0.0065 | 0.139 ± 0.008 | –
